Results: PubChem BioAssay (Tox21)
Inconclusive results are not listed. Active and inactive are the calls of the source. Unless noted, calls come from the whole dose curve.

Columns and labels:
[1] = qHTS assay to identify small molecule antagonists of the vitamin D receptor (VDR) signaling pathway - cell viability counter screen (AID 743225; active = well fitted curve in the direction sought with a large enough effect in the repeat runs; an effect the other way counts as inactive or inconclusive; note: % is set by controls: 0 for no effect and ±100 for the full control effect; nearly all actives have a fitted effect of over 50% in size)
Outline: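 Cytotoxicity counter screen read by CellTiter-Glo luminescence (30 min, room temperature) in the same wells as the VDR-bla antagonist readout. HEK 293T VDR-UAS-bla cells had 16 h at 37C with compound and 3 nM (final) 1-alpha,25-dihydroxyvitamin D3, then 2 h with FRET substrate.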

[2] = qHTS assay to identify small molecule agonists of the NFkB signaling pathway (AID 1159509; active = well fitted curve in the direction sought with a large enough effect in the signal ratio in the repeat runs, not every such curve was filed as active; the % refers to the signal ratio; note: series mostly up to about 61 µM; % is set by controls: 0 for no effect and ±100 for the full control effect)
Outline: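 Agonist activity was read as beta-lactamase-driven FRET change (460 and 530 nm emission, 405 nm excitation) following 1.5 hr substrate loading at room temperature. Beforehand, ME-180 NFkB-bla reporter cells were treated with compounds for 5 hr at 37 C.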

[3] = qHTS assay to identify small molecule agonists of the NFkB signaling pathway - cell viability counter screen (AID 1159515); note: series mostly up to about 61 µM; % is set by controls: 0 for no effect and ±100 for the full control effect; nearly all actives have a fitted effect of over 55% in size
Outline: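 ME-180 NFkB-bla cells, 2,000/well; overnight attach; compound 5 hr, 37 C/5% CO2; LiveBLAzer substrate 1.5 hr RT; then CellTiter-Glo in same wells, 30 min RT, luminescence read.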

[4] = qHTS assay to identify small molecule agonists of the endoplasmic reticulum stress response signaling pathway (AID 1159516; active = well fitted activation curve with a large enough effect in the signal ratio in the repeat runs, not every such curve was filed as active; the % refers to the signal ratio; note: % is set by controls: 0 for no effect and ±100 for the full control effect)
Outline: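 HeLa ESRE-bla reporter line; cpd 5 h, 37 C/5% CO2; LiveBLAzer B/G FRET substrate 2 h RT; ex 405, em 460/530 nm.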

[5] = qHTS assay to identify small molecule agonists of the endoplasmic reticulum stress response signaling pathway - cell viability counter screen (AID 1159517);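 note: HeLa cells carrying an ER stress response element beta-lactamase reporter; series mostly up to about 61 µM; % is set by controls: 0 for no effect and ±100 for the full control effect; nearly all actives have a fitted effect of over 50% in size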
Outline: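 In parallel with the ESRE reporter read, cytotoxicity was scored by CellTiter-Glo luminescence (30 min, room temperature) on HeLa ESRE-bla cells dosed for 5 hr.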

[6] = qHTS assay to identify small molecule antagonists of the retinoid-related orphan receptor gamma (ROR-gamma) signaling pathway - cell viability counter screen (AID 1159520; active = well fitted curve in the direction sought with a large enough effect in the repeat runs; an effect the other way counts as inactive or inconclusive; note: % is set by controls: 0 for no effect and ±100 for the full control effect; nearly all actives have a fitted effect of over 50% in size)
Outline: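 Tet-on ROR gamma CHO cells were given compounds for 2 hr, then doxycycline hyclate at 1 uM final, and incubated 16 hr at 37 C. Viability was measured as ATP content by CellTiter-Glo luminescence.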

[7] = molecular target: Nuclear receptor ROR-gamma (Homo sapiens) (UniProt P51449); experiment: qHTS assay to identify small molecule antagonists of the retinoid-related orphan receptor gamma (ROR-gamma) signaling pathway (AID 1159521; active = well fitted curve in the direction sought with a large enough effect in the repeat runs; an effect the other way counts as inactive or inconclusive; note: top concentration of the series differs between compounds; % is set by controls: 0 for no effect and ±100 for the full control effect; nearly all actives have a fitted effect of over 50% in size)
Outline: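 Antagonist read-out: drop in luminescence (ONE-Glo) from an RORE-LUC reporter in CHO cells with doxycycline-inducible ROR-gamma; 2 hr compound pretreatment, 1 uM doxycycline, 16 hr incubation at 37 C.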

[8] = qHTS assay to identify small molecule agonists of the AP-1 signaling pathway - cell viability counter screen (AID 1159525); note: nearly all actives have a fitted effect of over 55% in size
Outline: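 Same-well cytotoxicity counter screen of the Tox21 10K library in ME-180 cells. The readout is ATP-dependent luminescence after 5 h compound treatment. Data are normalised to DMSO and tetra n-octyl ammonium bromide controls.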

[9] = qHTS assay to identify small molecule agonists of the AP-1 signaling pathway (AID 1159526); note: % is set by controls: 0 for no effect and ±100 for the full control effect
[10] = molecular target: Retinoic acid receptor RXR-alpha (Homo sapiens) (UniProt P19793); experiment: qHTS assay to identify small molecule agonists of the RXR signaling pathway (AID 1159527); note: % is set by controls: 0 for no effect and ±100 for the full control effect; nearly all actives have a fitted effect of over 35% in size
Outline: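 Agonist-mode beta-lactamase reporter assay: HEK 293T RXR-alpha-UAS-bla cells treated 16 hr at 37 C with compounds, 9-cis retinoic acid as positive control. LiveBLAzer FRET substrate, 405 nm excitation, 460/530 nm emission.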

Chain of Retinoic acid receptor RXR-alpha (Homo sapiens) (P19793 whole entry, looked up): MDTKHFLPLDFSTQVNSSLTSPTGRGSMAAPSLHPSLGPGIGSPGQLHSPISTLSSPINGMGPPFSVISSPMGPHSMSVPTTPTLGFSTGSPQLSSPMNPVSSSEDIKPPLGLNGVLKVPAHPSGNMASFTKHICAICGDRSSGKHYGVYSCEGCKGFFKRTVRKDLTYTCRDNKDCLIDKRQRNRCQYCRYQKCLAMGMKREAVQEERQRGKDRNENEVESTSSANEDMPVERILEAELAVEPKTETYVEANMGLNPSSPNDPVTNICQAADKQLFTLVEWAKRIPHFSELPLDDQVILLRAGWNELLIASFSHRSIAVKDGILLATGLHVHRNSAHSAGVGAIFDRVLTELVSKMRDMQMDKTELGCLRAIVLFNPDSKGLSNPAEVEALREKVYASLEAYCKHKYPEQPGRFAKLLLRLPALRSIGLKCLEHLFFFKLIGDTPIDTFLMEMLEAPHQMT

CC(=O)C(C)O (centres undefined)
inactive: outcome [1] | outcome [2] | outcome [3] | outcome [4] | outcome [5] | outcome [6] | outcome [7] | outcome [8] | outcome [9] | Potency [10]

CC(=O)OC1CCCCC1C(C)(C)C (centres undefined)
inactive: outcome [2] | outcome [3] | outcome [4] | outcome [5] | outcome [6] | outcome [7] | outcome [8] | outcome [9] | Potency [10]

C=CCN1C[C@H](C(=O)N(CCCN(C)C)C(=O)NCC)C[C@@H]2c3cccc4[nH]cc(c34)C[C@H]21
inactive: outcome [2] | outcome [3] | outcome [4] | outcome [5] | outcome [6] | outcome [7] | outcome [8] | outcome [9] | Potency [10]

c1ccc2cnccc2c1
inactive: outcome [2] | outcome [3] | outcome [4] | outcome [5] | outcome [6] | outcome [7] | outcome [8] | outcome [9] | Potency [10]

COP(=O)(O)OP(=O)(O)OC
inactive: outcome [2] | outcome [3] | outcome [4] | outcome [5] | outcome [6] | outcome [7] | outcome [8] | outcome [9] | Potency [10]

CC(S)C(C)S (centres undefined)
inactive: outcome [2] | outcome [3] | outcome [4] | outcome [5] | outcome [6] | outcome [7] | outcome [8] | outcome [9] | Potency [10]

Cc1cc(C)c(C(=O)O)c(C)c1
inactive: outcome [2] | outcome [3] | outcome [4] | outcome [5] | outcome [6] | outcome [7] | outcome [8] | outcome [9] | Potency [10]

Cc1ccc(C(=O)O)cc1[N+](=O)[O-]
inactive: outcome [2] | outcome [3] | outcome [4] | outcome [5] | outcome [6] | outcome [7] | outcome [8] | outcome [9] | Potency [10]

CCCCOC(=O)C(C)O (centres undefined)
inactive: outcome [2] | outcome [3] | outcome [4] | outcome [5] | outcome [6] | outcome [7] | outcome [8] | outcome [9] | Potency [10]

CC(C)NCC(O)c1ccc2ccccc2c1 (centres undefined)
inactive: outcome [1] | outcome [2] | outcome [3] | outcome [4] | outcome [5] | outcome [6] | outcome [7] | outcome [8] | outcome [9] | Potency [10]

COc1ccc(CCO)cc1
inactive: outcome [2] | outcome [3] | outcome [4] | outcome [5] | outcome [6] | outcome [7] | outcome [8] | outcome [9] | Potency [10]

Cc1ncc([N+](=O)[O-])n1CC(C)O (centres undefined)
inactive: outcome [1] | outcome [2] | outcome [3] | outcome [4] | outcome [5] | outcome [6] | outcome [7] | outcome [8] | outcome [9] | Potency [10]

CCC(=O)Oc1ccc2c(c1)CC[C@@H]1[C@@H]2CC[C@@]2(C)[C@H]1C[C@@H](OC(=O)CC)[C@@H]2OC(=O)CC
inactive: outcome [1] | outcome [2] | outcome [3] | outcome [4] | outcome [5] | outcome [6] | outcome [7] | outcome [8] | outcome [9] | Potency [10]

CN1CCOC(c2ccccc2)c2ccccc2C1 (centres undefined)
inactive: outcome [2] | outcome [3] | outcome [4] | outcome [5] | outcome [6] | outcome [7] | outcome [8] | outcome [9] | Potency [10]

C#CCN[C@@H]1CCc2ccccc21
inactive: outcome [1] | outcome [2] | outcome [3] | outcome [4] | outcome [5] | outcome [6] | outcome [7] | outcome [8] | outcome [9] | Potency [10]

CCCCOCC(C)O (centres undefined)
inactive: outcome [1] | outcome [2] | outcome [3] | outcome [4] | outcome [5] | outcome [6] | outcome [7] | outcome [8] | outcome [9] | Potency [10]

Cn1nnc2c(C(N)=O)ncn2c1=O
inactive: outcome [1] | outcome [2] | outcome [3] | outcome [4] | outcome [5] | outcome [6] | outcome [7] | outcome [8] | outcome [9] | Potency [10]

CC(C)C1OCCN1CCOC(=O)NCCCCCCNC(=O)OCCN1CCOC1C(C)C (centres undefined)
inactive: outcome [2] | outcome [3] | outcome [4] | outcome [5] | outcome [6] | outcome [7] | outcome [8] | outcome [9] | Potency [10]

CCCCCCCCCOC(=O)c1ccccc1C(=O)OCCCCCCCCC
inactive: outcome [2] | outcome [3] | outcome [4] | outcome [5] | outcome [6] | outcome [7] | outcome [8] | outcome [9] | Potency [10]

O=C(O)CNC(=O)CNC(=O)CNC(=O)CSC(=O)c1ccccc1
inactive: outcome [2] | outcome [3] | outcome [4] | outcome [5] | outcome [6] | outcome [7] | outcome [8] | outcome [9] | Potency [10]

CC(C)CO
inactive: outcome [2] | outcome [3] | outcome [4] | outcome [5] | outcome [6] | outcome [7] | outcome [8] | outcome [9] | Potency [10]

N[C@@H](Cc1ccc(O)cc1)C(=O)O
inactive: activation [2] -0.279% [at 6.95 µM] | activity, negative = cytotoxic [3] 9.74% [at 6.95 µM] | activation [4] -0.0263% [at 6.95 µM] | activity change, negative = cytotoxicity [5] 2.71% [at 6.95 µM] | activity, negative = cytotoxicity [6] 1.78% [at 8.39 µM] | activity change, negative = inhibition [7] 1.55% [at 8.39 µM] | viability change, negative = cytotoxic [8] 1.17% [at 6.97 µM] | activation [9] -1.16% [at 6.97 µM] | activation [10] 0.71% [at 6.98 µM]

O=C1CCCCO1
inactive: outcome [2] | outcome [3] | outcome [4] | outcome [5] | outcome [6] | outcome [7] | outcome [8] | outcome [9] | Potency [10]

OCCN1CCOCC1
inactive: outcome [1] | outcome [2] | outcome [3] | outcome [4] | outcome [5] | outcome [6] | outcome [7] | outcome [8] | outcome [9] | Potency [10]

N#Cc1ccccc1O
inactive: outcome [1] | outcome [2] | outcome [3] | outcome [4] | outcome [5] | outcome [6] | outcome [7] | outcome [8] | outcome [9] | Potency [10]
